Source: PubChem
Sfp inh: blocks B. subtilis Sfp PPTase activity; AID 1490; Potency, µM, for inactives: largest response in the series, negative = inhibition, hits mostly inhibitors; Q9F4F7; 310,000 compounds, 3.5% hits; Biochemical Sfp PPTase activity, qHTS;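 note: the enzyme is Sfp with the accession as filed and its product quenches rhodamine fluorescence; 0% = enzyme reaction without inhibitor and -100% = no enzyme wells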
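After 15 min at room temperature with compound, 15 nM Sfp received 5 uM rhodamine-CoA plus 12.5 uM BHQ-2-ybbR (50 mM Hepes pH 7.6, 10 mM MgCl2). Rate came from the fluorescence difference over 30 min, ex 525/em 598 nm.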
JMJD2A Tudor inh: inhibitors of human JMJD2A Tudor domain; Potency, µM (doses to about 114 µM), for the others: top-dose activity change, negative = inhibition, usual class: inhibitors; 390,000 compounds, 4.4% hits; O75164; AID 504339; AlphaScreen JMJD2A-Tudor / H3K4me3 peptide binding; note: % is set by controls: 0 for no effect and ±100 for the full control effect; nearly all actives have a fitted effect of over 50% in size
Target sequence (O75164 whole entry, looked up, the tested form may be a part): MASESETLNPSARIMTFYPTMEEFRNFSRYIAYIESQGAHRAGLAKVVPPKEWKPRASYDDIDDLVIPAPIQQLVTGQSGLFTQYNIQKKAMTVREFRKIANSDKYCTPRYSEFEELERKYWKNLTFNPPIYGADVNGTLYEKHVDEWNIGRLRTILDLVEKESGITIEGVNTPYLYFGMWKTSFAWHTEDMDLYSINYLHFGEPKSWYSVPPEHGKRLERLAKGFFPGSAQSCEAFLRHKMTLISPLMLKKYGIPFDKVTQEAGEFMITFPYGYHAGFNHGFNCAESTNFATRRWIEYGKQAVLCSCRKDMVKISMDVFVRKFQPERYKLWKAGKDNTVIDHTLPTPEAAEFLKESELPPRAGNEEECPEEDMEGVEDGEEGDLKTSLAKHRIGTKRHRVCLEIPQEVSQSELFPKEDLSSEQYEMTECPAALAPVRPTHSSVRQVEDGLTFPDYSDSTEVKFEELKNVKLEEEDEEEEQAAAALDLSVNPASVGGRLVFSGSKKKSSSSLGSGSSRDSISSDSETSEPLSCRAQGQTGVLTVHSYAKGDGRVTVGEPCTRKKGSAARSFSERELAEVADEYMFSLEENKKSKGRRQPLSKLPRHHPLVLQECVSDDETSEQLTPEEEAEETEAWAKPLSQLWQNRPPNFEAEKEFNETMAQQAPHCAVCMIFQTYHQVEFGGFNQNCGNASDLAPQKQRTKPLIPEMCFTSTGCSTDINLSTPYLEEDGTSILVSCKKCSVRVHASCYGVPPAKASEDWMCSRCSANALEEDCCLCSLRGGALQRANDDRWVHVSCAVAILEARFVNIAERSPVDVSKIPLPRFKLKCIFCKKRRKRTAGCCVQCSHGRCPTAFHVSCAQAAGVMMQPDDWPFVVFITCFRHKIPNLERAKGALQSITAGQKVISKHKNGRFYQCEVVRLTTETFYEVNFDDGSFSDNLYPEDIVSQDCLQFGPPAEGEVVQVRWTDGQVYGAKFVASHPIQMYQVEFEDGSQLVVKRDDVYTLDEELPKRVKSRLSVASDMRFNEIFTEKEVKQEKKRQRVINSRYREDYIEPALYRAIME
HP1b chromo inh: blocks HP1-beta chromodomain binding to methylated histone tails | P83916 | AlphaScreen HP1-beta / biotin-H3K9me3 peptide binding | Potency, µM (top dose mostly 114 µM), without a hit: top-dose activity change, negative = inhibition, hits mostly inhibitors | 390,000 compounds, 0.56% hits; note: nearly all actives have a fitted effect of over 70% in size
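AlphaScreen: HP1-beta (50 nM) preformed 30 min with biotin-H3(1-18)K9me3 peptide (50 nM) in PBS pH 7.4, 0.01% Tween-20. Compound added for 30 min at RT, then streptavidin donor/nickel chelate acceptor beads (10 ug/mL) for 30 min.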
G9a inh: inhibitors of human histone lysine methyltransferase G9a | Potency, µM (doses to about 102 µM), for inactives: at the top dose activity, negative = inhibition, hits mostly inhibitors | G9a H3K9 monomethylation, AlphaScreen, 2 h | Q96KQ7 | 350,000 compounds, 8.8% hits; note: % is set by controls: 0 for no effect and ±100 for the full control effect; nearly all actives have a fitted effect of over 75% in size
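Step 1: enzyme (final 20 nM) with compound, 15 min RT. Step 2: substrate peptide 500 nM and SAM 20 uM, 2 h RT. Step 3: anti-H3K9me1 antibody and AlphaScreen beads, 10 min, then plate read.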
BAZ2B block: inhibitors of human BAZ2B bromodomain; AlphaScreen BAZ2B-H3K14Ac peptide displacement; Potency, µM (doses to about 114 µM), for inactives: at the top dose activity change, negative = inhibition, usual class: inhibitors; 360,000 compounds, 4.4% hits; note: % is set by controls: 0 for no effect and ±100 for the full control effect; nearly all actives have a fitted effect of over 60% in size
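AlphaScreen luminescence quantifies BAZ2B engagement of H3K14Ac peptide; the protein and biotinylated peptide are both at 50 nM final, buffer PBS pH 7.4 with 0.01% Tween-20, all steps at room temperature.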
* marks the source's active call; other numbers are inactive results; ? = inconclusive; / = no result given; [ ] = another dose, or the depositor's remark. Compounds with a hit are over-represented: about 12% of the library has one in this group of screens. Calls come from the whole dose curve; as a rule, active = well fitted curve in the direction sought with a large enough effect; inconclusive = small, poorly fitted or top-dose-only effect, or another doubt; inactive = no such curve, though single readings can be large; an effect the other way counts as inactive or inconclusive. Potency is the fitted concentration of half-maximal effect.

SMILES	Sfp inh	JMJD2A Tudor inh	HP1b chromo inh	G9a inh	BAZ2B block
COc1ccc(O)c(C(=O)c2cnn(C(=O)c3cccc(S(=O)(=O)N(C)C)c3)c2)c1	/	-9%	51%	/	/
Cc1cc(C)cc(C(=O)NC(CC(N)=O)c2ccc(NC3CCCCCCCCCCC3)c([N+](=O)[O-])c2)c1 (centres undefined)	-9%	?	-3%	45µM*	?
O=C(NCC(O)c1ccccc1)c1ccccc1 (centres undefined)	9%	-9%	9%	/	-2%
O=C(c1ccc(NS(=O)(=O)c2cccs2)cc1)N1CCOCC1	8%	9%	40%	-1%	-3%
Cc1[nH]c2ccc(-c3n[nH]c(=S)n3C)cc2c1C	-13%	4.5µM*	?	4µM*	?
COc1ccccc1NS(=O)(=O)c1cc(NC(=S)NCCN2CCOCC2)ccc1N1CCOCC1	-106%	?	?	10µM*	?
COc1ccc(CC(=O)Oc2ccc(C)cc2Br)cc1OC	-1%	22%	?	-23%	50µM*
Oc1c(N=NC(=S)Nc2ccccc2F)c2ccccc2n1Cc1ccc(Cl)cc1	2%	?	-6%	10µM*	?
Cn1c(=O)c2ncn(CC(=O)NCCC3=CCCCC3)c2n(C)c1=O	14%	-8%	37%	?	9%
CC[C@H](C)[C@H](NC(N)=O)C(=O)NCCc1ccc(OC)c(OC)c1	17%	2%	50%	14%	/
COc1ccccc1NC(=O)C(=N\O)/C(C)=N/O	7%	?	-16%	10µM*	-34%
O=C(O)c1ccc(Sc2ccccn2)c([N+](=O)[O-])c1	1%	-18%	33%	?	?
COc1ccc(N=C2C(=Nc3ccc(OC)cc3)N(c3ccc(OC)cc3)C(=S)N2c2ccccc2)cc1	-4%	?	?	?	2µM*
O=C1NC(c2ccccc2)=C(c2nc3ccccc3s2)C(c2ccccc2)N1 (centres undefined)	-4%	?	-16%	-3%[12.7 µM]	-34%
CCn1c(SCC(=O)Nc2cc(NC(C)=O)ccc2OC)nnc1-c1ccncc1	9%	/	/	4%[59 µM]	11%
CCN(CC(=O)Nc1ccccc1OC)C(=O)c1cccc(-n2cccc2)c1	8%	?	-13%	45µM*	?
O=C(O)c1ccc(N2CC3CC(C2)c2cccc(=O)n2C3)c(NC(=S)Nc2ccc(Br)cc2)c1 (centres undefined)	56µM*	-21%	-23%	32µM*	2%
COc1ccccc1NS(=O)(=O)c1ccc(C)c(C(=O)N2CCCC2)c1	/	-19%	25%	18%[12.7 µM]	-1%
CN1C(=O)CC(Sc2ncccc2C(=O)O)C1=O (centres undefined)	0%	-10%	42%	3%[59 µM]	-1%
CC(COc1ccccc1)N1CCC(CO)(CCc2ccccc2)CC1 (centres undefined)	17%	2%[11.4 µM]	24%	-8%	-5%
CN1CCN(c2ccccc2NC(=O)c2ccc(-c3ccccc3)cc2)CC1	-8%	-32%	-12%	23%[12.7 µM]	-34%
CCOCCCNCc1ccc(OC)cc1	-4%	4µM*	-30%	-21%[12.7 µM]	?
O=C(Nc1ccc(O)c2c(=O)cc(-c3ccccc3Cl)oc12)c1cc(Cl)cc(Cl)c1	56µM*	-26%	24%	/	/
Cc1ccc(-n2c3nc(=O)[nH]c(=O)c-3cc3cc([N+](=O)[O-])ccc32)cc1C	-27%	-18%	-10%	45µM*	8%
COc1ccc(-c2nnc3ccc(SCC(=O)Nc4cc(C)on4)nn23)cc1	-16%	/	/	56µM*	/
SMILES	Sfp inh	JMJD2A Tudor inh	HP1b chromo inh	G9a inh	BAZ2B block
Cn1c(=O)n(C)c2cc(CNCc3ccccc3)ccc21	/	-13%	44%	-2%[59 µM]	-12%
CCC(C)(C)n1nnnc1C(c1ccc(O)cc1)N1CCc2ccccc2C1 (centres undefined)	14µM*	89µM*	?	2.5µM*	-35%
CSc1ccccc1NC(=O)CSCc1nc2sc(C)c(C)c2c(=O)[nH]1	/	-15%	6%	?	7%
COc1ccc(NC(=O)CCC(=O)c2cccs2)cc1S(=O)(=O)Nc1ccccc1Cl	0%	-23%[57.1 µM]	13%	-50%[59 µM]	-24%
COC(=O)c1c(NC(=O)COc2ccc(Cl)cc2C)sc2c1CCCCC2	/	-9%	-17%	7.9µM*	-10%
O=C(N/N=C/c1ccc(O)cc1)c1cc[n+](Cc2ccccc2)cc1	0%	-18%	22%	?	-6%
COc1ccc(/C=C2\Oc3cc(OCC(=O)N4CCC[C@H]4C(=O)O)ccc3C2=O)cc1OC	7%	-26%	16%	/	-34%
